The record followed here is PubChem BioAssay (NCATS).

Experiment [1] addresses Cellular tumor antigen p53 (Homo sapiens) (UniProt P04637). The experiment can be described thus: Primary qHTS for small molecule compounds that upregulate eGFP-tagged delta133p53alpha (in N-terminal) cells. (AID 2060322). Further: nearly all actives have a fitted effect of over 75% in size. Further: potency means the concentration at half of the fitted maximal effect.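 On activation: cells pre-induced with doxycycline then dosed without doxycycline; series mostly up to about 56 µM; 0% = DMSO vehicle and 100% = reference activator.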 Particulars: NCI-H358 eGFP-delta133p53alpha fluorescence, 24 h; activation: active compounds read high. In outline:
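NCI-H358 cells pre-induced 24 h with 10 ng/ml doxycycline for eGFP-delta133p53alpha, plated dox-free and exposed 24 h at 37C to titrated compounds. Fixed, Hoechst-stained; gated GFP peak intensity by laser scanning cytometry, normalized to DMSO (0%) and 57.5 uM 5-azacytidine (100%).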
(In general: In qHTS, concentration-response curves come from the screen itself.)

In experiment [2] the target is Aldehyde dehydrogenase, mitochondrial (Homo sapiens) (UniProt P05091). The experiment can be described thus: qHTS for Inhibitors of the Aldehyde Dehydrogenase Family (ALDH2) Primary screen (AID 2061308).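 Further: plate controls were vehicle for no effect and reference inhibitor for full effect; nearly all actives have a fitted effect of over 55% in size.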
Experiment [3] in a line: BET inhibitor-based combinations targeting novel dependencies in MECOM-rearranged (r) AML: OCI-AML3 cell line (AID 2202232). Further: nearly all actives have a fitted effect of over 35% in size. Further: potency means the concentration at half of the fitted maximal effect. Particulars: Potency: OCI-AML3 viability. The essentials:
(§1)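 Viability of cells (500 per well) is scored by luminescent CellTiter-Glo at 48 hr post-dosing. Eleven-point titrations are normalized to DMSO and empty controls and reduced to AUC values.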

The nature of experiment [4]: BET inhibitor-based combinations targeting novel dependencies in MECOM-rearranged (r) AML: MV-4-11 cell line (AID 2202233). Further: potency means the concentration at half of the fitted maximal effect; nearly all actives have a fitted effect of over 45% in size. In outline: (§2)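 Using pin-tool transfer, drugs were added in 11 doses to cells (500/well), incubated 48 hr, and assessed with CellTiter-Glo. Z-AUC is a mean-centring transformation applied separately to each screened line.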
Experiment [5] in a line: BET inhibitor-based combinations targeting novel dependencies in MECOM-rearranged (r) AML: HNT-34 cell line (AID 2202234). Further: nearly all actives have a fitted effect of over 35% in size. Further: potency means the concentration at half of the fitted maximal effect. The essentials:
as §2

Experiment [6] can be described thus: BET inhibitor-based combinations targeting novel dependencies in MECOM-rearranged (r) AML: AML-191 cell line (AID 2202236; further: nearly all actives have a fitted effect of over 35% in size; further: potency means the concentration at half of the fitted maximal effect). The essentials: as §1
Experiment [7] can be described thus: BET inhibitor-based combinations targeting novel dependencies in MECOM-rearranged (r) AML: AML-194 cell line (AID 2202237; further: nearly all actives have a fitted effect of over 40% in size; further: potency means the concentration at half of the fitted maximal effect). The essentials: as §1
Experiment [8] can be described thus: BET inhibitor-based combinations targeting novel dependencies in MECOM-rearranged (r) AML: SET-2 cell line (AID 2202231). Further: nearly all actives have a fitted effect of over 35% in size. Further: potency means the concentration at half of the fitted maximal effect.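 On viability: plate controls were DMSO treated cells for no effect and wells without cells for full effect.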 Particulars: SET-2 AML cells viability, CellTiter-Glo luminescence, 48 h; viability: active compounds read low, concentration not given here. In outline: as §1
(In general: ATP-based viability assays read luminescence as a measure of living cells.)

The nature of experiment [9]: BET inhibitor-based combinations targeting novel dependencies in MECOM-rearranged (r) AML: UCSD-AML1 cell line (AID 2202235). Further: nearly all actives have a fitted effect of over 40% in size. Further: potency means the concentration at half of the fitted maximal effect. In outline: as §2
Experiment [10] deals with Retinaldehyde dehydrogenase 3 (Homo sapiens) (UniProt P47895). As to the kind of experiment: qHTS for Inhibitors of the Aldehyde Dehydrogenase Family (ALDH1A3) Confirmatory screens (AID 2061311). Further: potency means the concentration at half of the fitted maximal effect; nearly all actives have a fitted effect of over 60% in size.
The target in experiment [11] is Aldehyde dehydrogenase 1A1 (Homo sapiens) (UniProt P00352). The experiment can be described thus: qHTS for Inhibitors of the Aldehyde Dehydrogenase Family (ALDH1A1) Confirmatory screens (AID 2061316). Further: on the % scale 0 is the no-effect control and ±100 the full control effect; nearly all actives have a fitted effect of over 65% in size.
The target of experiment [12] is Retinal dehydrogenase 2 (Homo sapiens) (UniProt O94788). As to the kind of experiment: qHTS for Inhibitors of the Aldehyde Dehydrogenase Family (ALDH1A2) Confirmation screens (AID 2061314). Further: potency means the concentration at half of the fitted maximal effect; nearly all actives have a fitted effect of over 65% in size.
For experiment [13], the target named is Retinaldehyde dehydrogenase 3 (Homo sapiens) (UniProt P47895). As to the kind of experiment: qHTS for Inhibitors of the Aldehyde Dehydrogenase Family (ALDH1A3) Primary screen (AID 2061315).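 Further: plate controls were DMSO vehicle for no effect and reference inhibitor for full effect.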

Values joined by “and” are separate entries in the source; they are usually repeats but may differ in a detail not shown here. Equal values may be shown once. Inconclusive results are not listed. Active and inactive are the calls of the source. The call rests on the fitted dose curve; in most records, active means well fitted curve in the direction sought with a large enough effect; inconclusive means small, poorly fitted or top-dose-only effect, or another doubt; inactive means no such curve, though single readings can be large; an effect the other way counts as inactive or inconclusive.

The term viability denotes a read-out of living cells in per cent, often relative to untreated cells.

Sequence of Cellular tumor antigen p53 (Homo sapiens) (P04637 whole entry, looked up): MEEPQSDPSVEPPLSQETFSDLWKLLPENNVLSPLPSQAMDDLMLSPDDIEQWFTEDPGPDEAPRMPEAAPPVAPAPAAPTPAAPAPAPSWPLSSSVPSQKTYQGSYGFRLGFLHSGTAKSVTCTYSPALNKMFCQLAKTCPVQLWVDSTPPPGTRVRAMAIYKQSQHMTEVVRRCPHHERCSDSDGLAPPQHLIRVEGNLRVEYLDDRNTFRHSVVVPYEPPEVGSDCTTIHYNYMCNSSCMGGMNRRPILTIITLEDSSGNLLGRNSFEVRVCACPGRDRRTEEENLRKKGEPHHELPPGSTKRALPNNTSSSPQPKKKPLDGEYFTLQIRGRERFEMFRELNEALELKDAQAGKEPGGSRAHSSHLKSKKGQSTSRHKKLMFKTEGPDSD

With `CCCS(=O)c1ccc2nc(NC(=O)OC)[nH]c2c1` (stereo not given), in experiment [1], the activation was -21.8% (inactive) and -4.96% (inactive). The Potency entry in [2] is “inactive”. Moreover, the Potency in experiment [3] is 26.3 µM (active); in experiment [4], 23.5 µM (active); in experiment [5], 13.2 µM (active); in experiment [6], 8.33 µM (active); in experiment [7], 11.8 µM (active).

`COc1cc2c(cc1OCCCN1CCCC1)N=C(N)C21CCC1`: the activation in experiment [1] is 5.59% (inactive). For the same compound, the Potency result in experiment [2], in experiment [3], in experiment [5], in experiment [9], in experiment [6] and in [7] was “inactive” in each case. In addition, the viability in experiment [8] is 106% (inactive).

As to `Cc1ccc([N+](=O)[O-])cc1S(=O)(=O)N(C)/N=C/c1cnc2ccc(Br)cn12`, the Potency in [1] was 0.213 µM (active); in experiment [8], 0.166 µM (active); in [3], 0.235 µM (active); in experiment [4], 0.0417 µM (active); in [5] it was 0.166 µM (active); in experiment [9], 0.166 µM (active). Further, the Potency result in experiment [2] was “inactive”.

Take `C=CC(=O)Nc1cccc(Oc2nc(Nc3ccc(N4CCN(C)CC4)cc3OC)ncc2Cl)c1`: the Potency is 19.3 µM (active) and 30.1 µM (active) in experiment [1]; 10.5 µM (active) in experiment [3]; 4.68 µM (active) in [4]; 9.34 µM (active) in experiment [5]; 14.8 µM (active) in experiment [6]; 16.6 µM (active) in experiment [7]. Further, the Potency result in experiment [2] is “inactive”.

For the compound `CN(C)Cc1c(C(=O)NCCOc2ccc(C(=O)NO)cc2)oc2ccccc12`, the Potency in experiment [1] is 21.7 µM (active); in experiment [8], 0.662 µM (active); in [3] it was 0.59 µM (active); in experiment [4], 0.263 µM (active); in [5], 0.934 µM (active); in experiment [9], 0.662 µM (active). For the same compound, the Potency is 0.742 µM (active) in [6] and 0.934 µM (active) in experiment [7]. Besides, the Potency result in experiment [2] was “inactive”.

On to `N#C/C(=C\c1ccc(O)c(O)c1)C(=O)Nc1ccccc1`, for which the activation in experiment [1] was -12.1% (inactive). The Potency in experiment [10] is 2.25 µM (active).

With `CCCCc1nc2cc(/C=C/C(=O)NO)ccc2n1CCN(CC)CC`, the Potency in [1] was 27.3 µM (active); in experiment [8], 0.662 µM (active); in [3], 0.833 µM (active); in experiment [4], 0.332 µM (active); in [5], 0.833 µM (active); in [9], 0.833 µM (active). Further, the Potency was 0.833 µM (active) in [6] and 1.18 µM (active) in experiment [7]. Also, in [2], the Potency entry was “inactive”.

Take `Cc1c(CN2CCN(S(C)(=O)=O)CC2)sc2c(N3CCOCC3)nc(-c3cnc(N)nc3)nc12`: the activation in experiment [1] is -10.7% (inactive). In experiment [2], the Potency result is “inactive”. The Potency in [3] is 0.59 µM (active); in experiment [4], 1.32 µM (active); in experiment [5] it was 1.66 µM (active); in [9], 0.186 µM (active); in experiment [6], 0.59 µM (active).

In the case of `CCOc1cc(N2CCC(O)CC2)ccc1Nc1ncc2c(n1)N(C1CCCC1)CCC(=O)N2C`, the activation in experiment [1] is 4.33% (inactive). Besides, in experiment [10], the Potency is 20.1 µM (active). Further, the Potency entry in experiment [11] was “inactive”.

`c1nc2nc(Nc3ccc(N4CCOCC4)cc3)nc(NC3CCCCC3)c2[nH]1`: the activation in experiment [1] was -34% (inactive). For the same compound, in experiment [2], the Potency result is “inactive”. For the same compound, the Potency in experiment [8] was 4.17 µM (active); in [3] it was 3.32 µM (active); in [4], 0.372 µM (active); in experiment [5], 1.48 µM (active); in [7], 2.63 µM (active).

Regarding `C=CC(=O)Nc1cccc(Nc2nc(Nc3ccc(NC4CN(CCF)C4)cc3OC)ncc2C(F)(F)F)c1`, the Potency in experiment [1] is 7.57 µM (active); in [8], 18.6 µM (active); in experiment [3] it was 16.6 µM (active); in [4], 2.63 µM (active); in experiment [5] it was 3.32 µM (active); in experiment [9] it was 9.34 µM (active). Also, the Potency in [6] and in experiment [7] was 13.2 µM (active) in each case. Further, in experiment [2], the Potency entry was “inactive”.

Take `COc1cc(N2CCN(C(C)=O)CC2)ccc1Nc1ncc(Cl)c(Nc2ccc(N3CCN(C(C)=O)CC3)cc2OC)n1`: the activation in experiment [1] is -5.36% (inactive). In addition, the Potency entry in [2] is “inactive”. The Potency in experiment [4] was 0.934 µM (active); in experiment [5], 6.61 µM (active); in [9] it was 4.17 µM (active).

As for `COc1cc(O)c2c(c1)/C=C/C[C@H](O)[C@H](O)C(=O)/C=C\C[C@H](C)OC2=O`, the Potency in experiment [1] was 10.7 µM (active); in experiment [10], 5.04 µM (active); in experiment [12], 5.04 µM (active).

In the case of `COc1ccc(Cn2ccc3ccc(C(=O)NO)cc32)cc1`, the activation in [1] is 20.3% (inactive) and -6.7% (inactive). Further, in experiment [2], the Potency result was “inactive”. In addition, the Potency in experiment [4] was 20.9 µM (active); in experiment [7], 18.6 µM (active).

For `CC1(C)C=CN2C(=O)C3=CCCN3C(=O)[C@@H]2C[C@@]12Nc1ccccc1C2=O`, in [1], the activation was -19.8% (inactive). In addition, the Potency in [10] was 7.83 µM (active).

As to `NC1(c2ccc(-c3nc4ccn5c(=O)[nH]nc5c4cc3-c3ccccc3)cc2)CCC1`, the activation in [1] was 26.3% (inactive) and 14.1% (inactive) and 3.82% (inactive). Besides, the Potency result in experiment [2] was “inactive”. In addition, the Potency in experiment [3] was 16.6 µM (active); in experiment [4] it was 13.2 µM (active); in experiment [5] it was 7.42 µM (active); in experiment [9], 14.8 µM (active); in [6], 18.6 µM (active); in experiment [7], 18.6 µM (active).

As for `Cc1ccc(S(=O)(=O)Nc2cc(Cl)ccc2C(=O)Nc2nc(-c3ccccc3)cs2)cc1`, in experiment [1], the activation was 7.51% (inactive). Moreover, the Potency entry in experiment [2] and in [13] was “inactive” in each case. In experiment [7], the Potency was 7.42 µM (active).

Regarding `O=c1[nH]nc(OCCCc2ccc(Cl)cc2)c(NCc2cccnc2)c1Br`, in experiment [1], the activation is -4.06% (inactive) and -19.1% (inactive). Further, the Potency result in [2] and in experiment [13] was “inactive” in each case. In addition, the Potency in experiment [7] was 20.9 µM (active).
